According to PubChem BioAssay (NCI):
The panel holds about 83,000 compounds, 20% with a hit somewhere; the sample as a whole holds those more often.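 Interpretation: 100, growth as untreated; towards 0, rising growth inhibition; 0, no net growth; 0 to -100, cell death. Compounds scoring below 10 were considered active.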 Activity calls are given as the source filed them.

How the values were obtained:
Experiment in all cases: NCI-60 one-dose screen, 48 h (100 = growth as untreated, 0 = no growth, -100 = all killed)
Settings in all cases: 10 µM unless noted
[1] = system: DU-145 prostate
[2] = system: K-562 leukemia
[3] = system: MALME-3M melanoma
[4] = system: MDA-MB-231 breast
[5] = system: RXF 393 renal
[6] = system: SF-268 CNS
[7] = system: SF-295 CNS
[8] = system: SF-539 CNS
[9] = system: UACC-257 melanoma
[10] = system: M14 melanoma
[11] = system: HCT-15 colon
[12] = system: HT29 colon
[13] = system: SNB-75 CNS
[14] = system: SNB-19 CNS
[15] = system: U251 CNS
[16] = system: PC-3 prostate
[17] = system: SK-MEL-5 melanoma
[18] = system: UACC-62 melanoma
[19] = system: LOX IMVI melanoma
[20] = system: SK-MEL-28 melanoma

Measured: growth

CCOc1ccc(-c2cc(C3(S(=O)(=O)c4ccc(C)cc4)CC=CC3)on2)cc1
inactive: [1] 101% | [2] 70.9% | [3] 83.6% | [4] 91.8% | [5] 93.6% | [6] 98.6% | [7] 90% | [8] 98.6% | [9] 74.9% | [10] 107% | [11] 75.3% | [12] 77.7% | [13] 97.3% | [14] 95.4% | [15] 89.4% | [16] 75.2% | [17] 69.8% | [18] 66.7% | [19] 91.1% | [20] 115%

CN1CCN(Cn2nc(-c3cc(Cl)cc(Cl)c3Cl)oc2=S)CC1
inactive: [1] 108% | [2] 68.8% | [3] 101% | [4] 94.4% | [5] 99.5% | [6] 109% | [7] 87.7% | [8] 106% | [9] 77.8% | [10] 107% | [11] 99.5% | [12] 102% | [13] 80.9% | [14] 95.4% | [15] 97.5% | [16] 92.1% | [17] 101% | [18] 99.7% | [19] 93.8% | [20] 110%

COc1cccc(C2C(C#N)=C(N)Oc3c2ccc2ccccc32)c1 (stereo not given)
inactive: [1] 16.9% | [3] 54.4% | [4] 24.2% | [5] 40.7% | [6] 30.9% | [7] 23.5% | [9] 82% | [13] 79.8% | [14] 37.3% | [15] 24.6% | [16] 21.5% | [18] 37.6% | [19] 14.6% | [20] 69.3%
active: [2] 6.44% | [8] -12% | [10] 9.7% | [11] 9.22% | [12] 7.48% | [17] -1.37%

CCN1C(=O)N(CC)C2C1NN=c1s/c(=C3\C(=O)N(C)c4ccccc43)c(=O)n12 (stereo not given)
inactive: [1] 11.9% | [3] 40.8% | [4] 33.9% | [6] 70.5% | [9] 94.6% | [10] 43.1% | [11] 22.2% | [12] 11.5% | [14] 37.2% | [15] 34.9% | [16] 35% | [17] 32.8% | [18] 29.1% | [19] 47.7% | [20] 52.6%
active: [2] 9.16% | [5] -14.1% | [7] 7.04% | [8] -24.7% | [13] -10.8%

O=C(/C=C/c1ccc([N+](=O)[O-])cc1)c1cccc(Nc2nc(Nc3ccccc3)nc(Nc3ccccc3)n2)c1
inactive: [1] 77.3% | [2] 60.8% | [3] 87.5% | [4] 70.9% | [6] 85.5% | [7] 79.7% | [8] 74.7% | [9] 98.7% | [10] 74.5% | [11] 68.6% | [12] 68.2% | [13] 52.4% | [14] 93.7% | [15] 58% | [16] 62.1% | [17] 62.8% | [18] 82.7% | [19] 67.9% | [20] 88.3%
active: [5] -39.7%

O=C1/C(=C/c2ccc(-c3ccc(Cl)cc3)o2)SC(=S)N1CCc1ccc(O)cc1
inactive: [1] 29.1% | [2] 26.1% | [3] 76.7% | [4] 75.6% | [5] 70% | [6] 31.2% | [7] 104% | [8] 70.9% | [9] 42% | [10] 38.2% | [11] 67.5% | [12] 25.2% | [13] 25.8% | [14] 87.2% | [15] 22.2% | [16] 53.2% | [17] 94.5% | [18] 50.5% | [19] 75.1% | [20] 93.6%

COc1ccc(-c2cc(-c3ccc(Nc4nc(Nc5ccc(Cl)cc5)nc(Nc5ccc(Cl)cc5)n4)cc3)no2)cc1
active: [5] -8.53%
inactive: [1] 91.3% | [2] 69.9% | [3] 104% | [4] 82.1% | [6] 72.9% | [7] 73% | [8] 86.1% | [9] 105% | [10] 86.7% | [11] 76.1% | [12] 78.9% | [13] 89.1% | [14] 107% | [15] 62.4% | [16] 60.5% | [17] 73% | [18] 101% | [19] 76.3% | [20] 89.7%

CN(C)C(=S)NN=C(c1ccccn1)c1ccccn1
active: [1] -18.9% | [2] 7.91% | [3] -6.46% | [5] 6.64% | [8] -48.2% | [13] -22.2% | [17] -19.8% | [18] 9.88% | [19] 8.85%
inactive: [4] 40.3% | [6] 24.6% | [7] 21.5% | [9] 35.9% | [10] 17.2% | [11] 37.3% | [12] 27.9% | [14] 32.7% | [15] 18.1% | [16] 37.7% | [20] 30.7%

Cc1c(C)c2c(c(C)c1OC(=O)CCC(=O)[O-])CCC(C)(CCCCCCCCCCC[P+](c1ccccc1)(c1ccccc1)c1ccccc1)O2 (stereo not given)
active: [1] -54.1% | [2] 6.14% | [3] -83.6% | [4] -34.2% | [5] -78.3% | [6] -61.3% | [7] -87.4% | [8] -69.1% | [9] -54.2% | [10] -60.3% | [11] 2.7% | [12] 6.17% | [13] -31.5% | [14] -42.4% | [15] -70.1% | [16] -31.9% | [17] -98.3% | [18] -54.1% | [19] -91.4% | [20] -77.3%

COc1cccc(-c2cc(-c3ccc(Nc4nc(Nc5ccc(Cl)cc5)nc(Nc5ccc(Cl)cc5)n4)cc3)nc(N)c2C#N)c1
active: [3] -52.9% | [4] -14.1% | [5] -48.7% | [8] 6.72% | [15] 3.83% | [16] -5.44% | [19] -33.6% | [20] -59.7%
inactive: [1] 56.3% | [2] 41.5% | [6] 71% | [7] 83.2% | [9] 16.3% | [10] 15.6% | [11] 22.8% | [12] 16.8% | [13] 65.9% | [14] 106% | [17] 13% | [18] 76.4%

COc1cccc(NC(=O)c2sc3nc(C)c(C(=O)c4ccccc4)cc3c2N)c1
inactive: [1] 99.9% | [2] 64.4% | [3] 81.5% | [4] 91.6% | [5] 85.8% | [6] 87.6% | [7] 67.3% | [8] 86.5% | [9] 81.5% | [10] 80.6% | [11] 87% | [12] 102% | [13] 60.8% | [14] 78% | [15] 82.8% | [16] 89.9% | [17] 93.8% | [18] 73.1% | [19] 97.8% | [20] 82.2%

N#CC1=C(N)Oc2c(ccc3cccnc23)C1c1ccccc1 (stereo not given)
inactive: [1] 17.6% | [2] 17.2% | [3] 47.9% | [4] 48.6% | [6] 45.2% | [7] 18.1% | [9] 74.4% | [10] 20% | [11] 28% | [12] 12.6% | [14] 52.7% | [15] 23.1% | [16] 22.8% | [18] 47.2% | [19] 33.7% | [20] 49.4%
active: [5] 4.49% | [8] -39.6% | [13] -6.14% | [17] 6.58%

CNC1=C([N+](=O)[O-])C(c2ccc(OC)cc2)C(C#N)=C(c2ccc[nH]2)O1 (stereo not given)
inactive: [1] 107% | [2] 95.7% | [3] 97.9% | [4] 104% | [5] 113% | [6] 103% | [7] 101% | [8] 99.2% | [9] 106% | [10] 104% | [11] 106% | [12] 107% | [13] 88.6% | [14] 97% | [15] 101% | [16] 97.1% | [17] 98.2% | [18] 91.8% | [19] 99% | [20] 108%

COc1cc2cc(Oc3ccc(NC(=O)Nc4ccc(Cl)c(Cl)c4)cc3)c(C)nc2cc1OCCN1CCCCC1
active: [2] -35.7% | [10] -33.4% | [16] -30.2%
inactive: [1] 97% | [3] 13.9% | [4] 91.4% | [5] 73.7% | [6] 92% | [7] 99.1% | [8] 86.8% | [9] 93.6% | [11] 71.6% | [12] 19.9% | [13] 96.8% | [14] 99.3% | [15] 53.2% | [17] 89% | [18] 106% | [19] 99.1% | [20] 98.2%

CNC1=C(Br)C(=O)c2c(C(=O)OC)c(C)nc(C)c2C1=O
inactive: [1] 57.9% | [2] 64.4% | [4] 71.6% | [5] 63.5% | [6] 73.5% | [7] 78.3% | [8] 82.8% | [9] 56.1% | [10] 31.4% | [11] 36.8% | [12] 19.8% | [13] 139% | [14] 82.9% | [15] 71.1% | [16] 48.9% | [19] 35.3% | [20] 91.3%
active: [3] -26.6% | [17] -90.9% | [18] 1.42%
